Assay results as given in PubChem BioAssay AID624296 (National Center for Advancing Translational Sciences (NCATS), 2012).
Hit rate of the full screen: of about 350,000 compounds, about 9,900 (2.8%) were called active. Entries that show only a call come without a potency. Inconclusive results (about 15%) are left out. The sample holds actives, similar compounds and a random draw of the others, so the mix is not that of the screen. Calls follow the shape of the dose curve; as a rule, active = well fitted activation curve with a large enough effect; inconclusive = small, poorly fitted or top-dose-only effect; inactive = no such curve, though single readings can be large or run the other way.

test: A quantitative high throughput screen for small molecules that induce DNA re-replication in MCF 10a normal breast cells.; also: nearly all actives have a fitted effect of over 50% in size; conditions: MCF 10A DNA re-replication, Hoechst nuclear intensity, 48 h; series mostly up to 46.1 µM
Potency is read from the fitted curve at half-maximal effect.

| SMILES | Potency |
| --- | --- |
| Cn1nc(C(=O)OCC(=O)N(Cc2ccccc2)C(C)(C)C)c2ccccc2c1=O | inactive |
| COc1ccc(S(=O)(=O)N(C)C[C@H]2Oc3c(NC(=O)Nc4ccc5c(c4)OCO5)cccc3C(=O)N([C@H](C)CO)C[C@@H]2C)cc1 | inactive |
| COc1ccccc1Cc1nc(-c2ccc(C)cc2)no1 | 5.8 µM (active) |
| O=C(NCCc1ccccc1)c1c[nH]c2ccc(F)cc2c1=O | inactive |
| COc1ccc(-c2csc(NC(=O)COC(=O)c3ccc(Br)o3)n2)cc1 | inactive |
| Cc1nc(N)nc(Cl)c1CCC1OCCO1 | inactive |
| Cc1ccc(O)c(NC(=S)NC(=O)COc2ccc(Br)cc2)c1 | 20.6 µM (active) |
| N/C(=N\OC(=O)c1ccc2c(c1)OCO2)c1ccc(Br)cc1 | inactive |
| CC1CN(C(=O)c2ccc([N+](=O)[O-])s2)CC(C)O1 (stereo not given) | inactive |
| CS(=O)(=O)c1ccc2nc(NC(=O)c3ccc(N4CCCC4=O)cc3)sc2c1 | inactive |
| Cc1ccc(SC(CC(=O)c2ccc(C(C)(C)C)cc2)C(=O)O)cc1 (stereo not given) | 7.31 µM (active) |
| COc1ccc(C2=NN(C(C)=O)C(c3ccccc3)C2)cc1 (stereo not given) | inactive |
| Cc1cc(C)cc(-c2nnc(SCC(=O)NC3CC3)o2)c1 | inactive |
| CCOc1ncccc1C(=O)Nc1ccc2c(c1)OCCO2 | inactive |
| COC(=O)[C@]1(C)N[C@H](CN(C)C(=O)c2ccc(C(C)(C)C)cc2)[C@@H]2C(=O)N(C)C(=O)[C@@H]21 | inactive |
| O=C(NCc1cccnc1)c1cn(-c2ccccc2)nc1-c1cccs1 | inactive |
| O=C(O)c1cccc(S(=O)(=O)N2CC=C(c3ccccc3)CC2)c1 | inactive |
| O=C(COC(=O)c1ccc(F)cc1)NCC1COc2ccccc2O1 (stereo not given) | inactive |
| COc1ccc(C(=O)Nc2ccccc2C(=O)NCc2ccco2)cc1 | inactive |
| COc1cccc(C(=O)OCC(=O)c2[nH]c(C)c(C(C)=O)c2C)c1 | inactive |
| O=C(COc1cccc(-n2cnnn2)c1)NCCC1=CCCCC1 | inactive |
| COc1cccc(NC(=O)CN(C)CC(=O)Nc2ccc3c(c2)CCC3)c1 | 0.651 µM (active) |

| SMILES | Potency |
| --- | --- |
| O=C1CC(c2ccccc2)C(=O)N2C(=O)CC(c3ccccc3)C(=O)N12 (stereo not given) | inactive |
| N#CCc1c[nH]c2ccc([N+](=O)[O-])cc12 | inactive |
| CCn1c(=N)c(S(=O)(=O)c2ccc(F)cc2)cc2c(=O)n3ccccc3nc21 | 13 µM (active) |
| Cc1ccc(NC(=O)C2CCC(C(C)(C)C)CC2)cc1S(=O)(=O)N1CCOCC1 (stereo not given) | 18.4 µM (active) |
| COc1ccc(-c2n[nH]c(C)c2-c2ccc(OC)c(OC)c2)c(O)c1 | 16.4 µM (active) |
| COc1ccc(Cl)cc1NC(=O)CN(C)CC(=O)Nc1ccc2c(c1)OCO2 | inactive |
| O=C(O)c1ccc([N+](=O)[O-])cc1Sc1ccsc1 | inactive |
| OCC1(CCc2ccccc2)CCN(Cc2ccc3nsnc3c2)CC1 | inactive |
| O=C(COC(=O)c1n[nH]c2ccccc12)Nc1ccccc1Br | inactive |
| Cc1cc(C)nc(N/N=C/c2ccc([N+](=O)[O-])o2)n1 | inactive |
| Cc1ccc(-n2nc3ccc(NC(=O)/C=C/c4ccco4)cc3n2)cc1C | 8.2 µM (active) |
| CN(C)C(=O)CCc1ccc2c3c([nH]c2c1)[C@]1(CCC2CCCC2)[C@@H](C(=O)N2CCOCC2)C[C@H](CC(=O)NCc2ccco2)C(=O)N1CC3 | inactive |
| COc1ccccc1NC(=O)C1CCCN1S(=O)(=O)c1ccc(Cl)cc1 (stereo not given) | 18.4 µM (active) |
| COc1ccc(-c2csc3nc(-c4ccccc4F)oc(=O)c23)cc1OC | 8.2 µM (active) |
| COc1ccc(-c2csc(-c3cccs3)n2)cc1OC | inactive |
| C#CCOCCOCCOCCNc1nc(N2CCN(C(=O)Cn3cc(CCO)nn3)CC2)nc(N2CCN(C(=O)[C@H](CCCCN)n3cc(CCCC)nn3)CC2)n1 | inactive |
| CCC(=O)Nc1sc(C(=O)N2CCCCC2)c(C)c1C#N | inactive |
| CSc1ccc(S(=O)(=O)NCC(=O)OCC(=O)NC2(C#N)CCCCC2)cc1[N+](=O)[O-] | inactive |
| Cc1ccc(C)c(S(=O)(=O)N(C)c2ccc(OC(=O)C3CCN(C(=O)c4ccc(F)cc4)CC3)cc2)c1 | inactive |
| CCCC(CNC(=O)COC(=O)C1=NNC(=O)CC1)c1ccc(Cl)cc1Cl (stereo not given) | inactive |
| CC[C@]12c3[nH]c4ccc(Cl)cc4c3CCN1C(=O)[C@@H](CC(=O)NCCN1CCOCC1)C[C@@H]2C(=O)N1CCN(C(=O)C2CC2)CC1 | inactive |
| Cc1onc(-c2ccccc2Cl)c1C(=O)OCC(=O)c1ccccc1 | 16.4 µM (active) |

| SMILES | Potency |
| --- | --- |
| C#Cc1ccc([C@@H]2C=C(C(=O)O)O[C@H](OCCCCO)C2)cc1 | inactive |
| COC(=O)Cc1csc(Nc2c(C)n(C)n(-c3ccccc3)c2=O)n1 | inactive |
| COC(=O)C1=C(C)OC(N)=C(C#N)C1c1cc(OC)ccc1OC (stereo not given) | inactive |
| COc1ccc2oc(C(=O)NCc3ccco3)c(C)c2c1 | inactive |
| CC(=O)c1ccc(NC(=O)C(C)OC(=O)c2ccc(NS(=O)(=O)c3ccc4[nH]c(=O)[nH]c4c3)cc2)cc1 (stereo not given) | inactive |
| COc1ccc(CCNC(=O)c2cc(-c3ccc4c(c3)OCO4)on2)cc1OC | inactive |
| Cc1cc(Cl)ccc1OCCCC(=O)NCc1ccncc1 | inactive |
| CC1CCCCN1CC(=O)NCc1ccc2c(c1)OCO2 (stereo not given) | inactive |
| COc1ccc(-c2csc3ncnc(N4CCN(S(=O)(=O)c5cccc(F)c5)CC4)c23)cc1 | inactive |
| CCN(C(=O)COC(=O)CCC(=O)c1cccs1)C1CCCCC1 | inactive |
| O=S(=O)(Nc1ncnc2sccc12)c1cccc(F)c1 | inactive |
| Cc1cccc(-c2oc3ccc(-c4ccc5c(c4)OCO5)cc3c2C#Cc2cncn2C)c1 | inactive |
| O=C(COC(=O)c1cccnc1Cl)Nc1ccc(S(=O)(=O)N2CCOCC2)cc1 | inactive |
| O=C(NNC(=O)c1ccc(-n2cncn2)c([N+](=O)[O-])c1)c1ccccc1 | inactive |
| CCN(CC)c1ccc(/C=N/NC(=O)c2cnccn2)c(O)c1 | 18.4 µM (active) |
| NC(=O)C1=C[C@@H](c2ccc3c(c2)OCO3)C[C@@H](OCCCCO)O1 | inactive |
| O=C(CSc1nc2[nH]ncc2c(=O)[nH]1)Nc1ccc(F)cc1 | inactive |
| O=C(c1snnc1-c1ccccc1)N1CCOCC1 | 0.651 µM (active) |
| c1ccc(CCc2ccccn2)cc1 | inactive |
| Cc1cccc(NC(=O)c2cccc(C(F)(F)F)c2)c1 | inactive |
| COc1ccc(CC(=O)N[C@@H]2c3cc(OC)c(OC)cc3C[C@H]2OCc2ccccc2)cc1 | inactive |
